Here are results for 33 molecules from PubChem BioAssay (Tox21).

“And” between values parts separate entries of the source, which are not always exact repeats. Identical values can stand only once. Records with an inconclusive call do not appear. The source holds several records for some structures; these can differ, active in one and inactive in another. The source made the active and inactive calls. Calls come from the whole dose curve; as a rule, active = well fitted curve in the direction sought with a large enough effect in the repeat runs; inconclusive = weak or mixed curves; inactive = no such curve, though single readings can be large; an effect the other way counts as inactive or inconclusive.

Assay [1] in a line: qHTS assay to identify small molecule antagonists of the retinoic acid receptor (RAR) signaling pathway (AID 1159552; note: nearly all actives have a fitted effect of over 50% in size; note: potency is the fitted concentration of half-maximal effect). The gist of the method: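 Luminescence from a RARE luciferase reporter in C3RL4 cells served as read-out. Cells received compounds together with 1 uM final retinol and incubated 6 hr at 37 C before detection reagent was added for 30 min at room temperature.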

A short description of assay [2]: qHTS assay to identify small molecule agonists of the retinoic acid receptor (RAR) signaling pathway (AID 1159553). Note: potency is the fitted concentration of half-maximal effect. Put shortly:
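Seed C3RL4 reporter cells at 1,000 per well and incubate overnight at 37 C. Add compounds in DMSO, incubate 6 hr. Add luciferase reagent, wait 30 min at room temperature, read luminescence.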
(In qHTS, concentration-response curves come from the screen itself.)

Assay [3] can be described thus: qHTS assay to identify small molecule antagonists of the estrogen related receptor (ERR) signaling pathway from Tox21 library - cell viability counter screen (AID 1224834). Note: nearly all actives have a fitted effect of over 30% in size. Note: potency is the fitted concentration of half-maximal effect. The gist of the method:
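ERR cells, 2,000/well; 6 h settle at 37 C/5% CO2; pin-tool compound transfer in DMSO; 17.5 h at 37 C; CellTiter-Fluor, 30 min; fluorescence intensity.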

Assay [4] concerns the target Luciferin 4-monooxygenase (Photinus pyralis) (UniProt P08659). Put plainly: qHTS assay to identify small molecule inhibitors of firefly luciferase (AID 1224835). Note: nearly all actives have a fitted effect of over 25% in size. Note: potency is the fitted concentration of half-maximal effect. Put shortly:
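Quantitative HTS format; KM concentrations of both substrates. Purified P. pyralis FLuc activity quantified from luminescence images.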

A short description of assay [5]: qHTS assay to identify small molecule agonists of the constitutive androstane receptor (CAR) signaling pathway - cell viability counter screen (AID 1224836). Note: nearly all actives have a fitted effect of over 45% in size. Note: potency is the fitted concentration of half-maximal effect. The gist of the method: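 Viability read-out: CellTiter-Fluor fluorescence after 23 h compound exposure at 37 C/5% CO2 in double-stable HepG2-CYP2B6-hCAR cells, with PK11195 present at 0.75 uM final; compounds tested in 15-point titration.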

Assay [6] in a line: qHTS assay to identify small molecule antagonists of the constitutive androstane receptor (CAR) signaling pathway - cell viability counter screen (AID 1224837). Note: nearly all actives have a fitted effect of over 45% in size. Note: potency is the fitted concentration of half-maximal effect. The gist of the method: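 Viability was measured with CellTiter-Fluor in a HepG2 line carrying stably transfected hCAR and a CYP2B6-2.2kb construct. Cells were exposed for 23 hr at 37 C to 15 compound concentrations with 50 nM CITCO as agonist.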

The nature of assay [7]: qHTS assay to identify small molecule antagonists of the retinoid acid receptor (RAR) signaling pathway - cell viability counter screen (AID 1159551). Note: nearly all actives have a fitted effect of over 35% in size. The gist of the method:
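Cells (C3RL4) are plated, incubated overnight, dosed with compound in DMSO, then given retinol at 1 uM final. After 6 h at 37 C, CellTiter-Glo is added and luminescence read following 30 min at room temperature.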

A short description of assay [8]: qHTS assay to identify small molecule antagonists of the estrogen related receptor (ERR) signaling pathway - cell viability counter screen (AID 1224818). Note: series mostly up to about 46 µM. Put shortly: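 ERR cells, 2,000/well; 6 h settle at 37 C/5% CO2; compound pin transfer (DMSO); 17.5 h at 37 C; CellTiter-Fluor, 30 min, fluorescence read.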
Assay [9] is described as follows: qHTS assay to identify small molecule antagonists of the estrogen related receptor signaling pathway with the pleiotropic PPARgamma coactivator (PGC) cell viability counter screen (AID 1224822; note: series mostly up to about 46 µM). Put shortly: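 Multiplexed viability counter screen run in PGC/ERR cells treated with compounds for 17.5 h at 37 C; live-cell protease signal measured by CellTiter-Fluor fluorescence.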

Chain of Luciferin 4-monooxygenase (Photinus pyralis) (P08659 whole entry, looked up): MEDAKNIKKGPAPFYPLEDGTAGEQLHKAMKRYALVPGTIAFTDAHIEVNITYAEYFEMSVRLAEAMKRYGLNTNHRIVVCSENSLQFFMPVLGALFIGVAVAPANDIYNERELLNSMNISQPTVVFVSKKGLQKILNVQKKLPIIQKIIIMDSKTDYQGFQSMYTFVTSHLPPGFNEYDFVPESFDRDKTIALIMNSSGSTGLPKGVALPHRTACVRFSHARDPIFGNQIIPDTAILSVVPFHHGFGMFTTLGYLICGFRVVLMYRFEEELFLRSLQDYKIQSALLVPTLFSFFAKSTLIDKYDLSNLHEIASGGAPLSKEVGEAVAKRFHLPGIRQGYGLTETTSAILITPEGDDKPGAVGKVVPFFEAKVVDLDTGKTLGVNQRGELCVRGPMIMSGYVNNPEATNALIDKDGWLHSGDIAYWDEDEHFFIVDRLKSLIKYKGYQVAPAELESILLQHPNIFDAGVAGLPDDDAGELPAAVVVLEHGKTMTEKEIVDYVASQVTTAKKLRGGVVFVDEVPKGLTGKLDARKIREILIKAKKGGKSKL

Consider `C#C[C@]1(O)CC[C@H]2[C@@H]3CCC4=CC(=O)CC[C@@H]4[C@H]3CC[C@@]21C`, for which the Potency in [1] was 27.3 µM (active) and 11.9 µM (active). The Potency entry in assay [2], in assay [3], in assay [4] and in assay [5] was “inactive” throughout.
In the case of `COc1ccc(Nc2ccccc2)c(C)c1`, the Potency result in assay [3], in [4], in assay [5] and in assay [6] was “inactive” throughout.
Take `C=CCOC(=O)c1ccccc1C(=O)OCC=C`: in assay [7], the result was inactive. Moreover, the Potency entry in [1], in assay [2], in [3], in assay [4], in [5] and in assay [6] was “inactive” in each case.
As to `CCCCCOC(C)=O`, the Potency result in [1], in assay [2], in assay [3], in assay [4], in assay [5] and in [6] was “inactive” in each case.
For the molecule `CCCCN(CCCC)CCCC`, the Potency entry in [3], in assay [4], in [5] and in assay [6] was “inactive” throughout.
As to `O=C(OCCOCCOC(=O)c1ccccc1)c1ccccc1`, the outcome in assay [7] was inactive. Also, the Potency entry in assay [1], in assay [2], in assay [3], in assay [4], in assay [5] and in assay [6] was “inactive” throughout.
Turning to `CC(=O)c1ccccc1`, in assay [7], the molecule was called inactive. The Potency entry in [3], in assay [4], in [5] and in [6] was “inactive” throughout.
As to `O=P(OC(CCl)CCl)(OC(CCl)CCl)OC(CCl)CCl`, the molecule was classed as inactive in assay [7]. Also, in assay [1], the Potency entry was “inactive and 27.3 µM (active)”. Moreover, the Potency entry in assay [2], in assay [4] and in [5] was “inactive” each time.
As for `Cc1ccc(N(C)C)cc1`, in assay [7], the outcome was inactive. Further, the Potency result in assay [1], in assay [2], in assay [3], in assay [4] and in assay [5] was “inactive” in each case.
With `Nc1cc([N+](=O)[O-])ccc1O`, the Potency in assay [3] is 48.6 µM (active) and 30.5 µM (active); in assay [5] it was 48.6 µM (active); in [6] it was 30.6 µM (active). Besides, the Potency entry in [4] is “inactive”.
In the case of `O=C(O)[C@H](O)[C@@H](O)[C@H](O)[C@H](O)CO`, the molecule was called inactive in [7]. Besides, the Potency entry in [1], in assay [2], in assay [3], in assay [4] and in assay [5] was “inactive” in each case.
Regarding `OC[C@H]1O[C@@](CO)(O[C@H]2O[C@H](CO)[C@@H](O)[C@H](O)[C@H]2O)[C@@H](O)[C@@H]1O`, the result in [7] was inactive. Also, the Potency entry in [1], in [2], in assay [3], in assay [4], in assay [5] and in [6] was “inactive” each time.
As to `CCCCCCCCCCCCCCCO`, the Potency result in [1], in [2], in assay [3], in assay [4], in assay [5] and in [6] was “inactive” throughout.
`CCCSc1ccc2nc(NC(=O)OC)[nH]c2c1`: the Potency entry in assay [1], in assay [3], in assay [5] and in [6] was “inactive” throughout. In addition, the Potency in assay [2] is 6.11 µM (active) and 21.1 µM (active); in assay [4], 3.99 µM (active) and 4.36 µM (active).
`CC(C)c1ccc(S(=O)(=O)O)cc1`: the Potency result in assay [3], in [4], in assay [5] and in assay [6] was “inactive” in each case.
For the molecule `O=C(O)CCCC[C@@H]1SC[C@@H]2NC(=O)N[C@@H]21`, the call in assay [7] was inactive. Besides, the Potency result in assay [1], in assay [2], in assay [3], in [4], in [5] and in assay [6] was “inactive” throughout.
`CN(C)CCC(c1ccc(Cl)cc1)c1ccccn1` (configuration not stated): the molecule was called inactive in assay [7], in assay [8] and in assay [9]. For the same molecule, the Potency in assay [3] was 48.7 µM (active) and inactive. Moreover, the Potency result in assay [5] is “inactive”.
With `C[C@H]1C[C@@H]2[C@H]([C@@H](O)C[C@@]3(C)[C@H]2CC[C@]3(O)C(=O)CO)[C@@]2(C)C=CC(=O)C=C12`, the Potency result in assay [1], in [2], in assay [3], in assay [4] and in [5] was “inactive” each time.
In the case of `c1ccc(OCCOc2ccccc2)cc1`, the molecule was called inactive in assay [7]. Also, the Potency entry in assay [3], in [5] and in [6] was “inactive” in each case. In assay [4], the Potency was 28.2 µM (active) and 35.6 µM (active).
Consider `O=[N+]([O-])c1ccc(/C=C/c2ccc([N+](=O)[O-])cc2S(=O)(=O)O)c(S(=O)(=O)O)c1`, for which the result in assay [7] was inactive. In addition, the Potency result in [3], in assay [4], in assay [5] and in [6] was “inactive” each time.
Consider `Cc1occc(=O)c1O`, for which the Potency result in assay [3], in assay [4] and in [5] was “inactive” each time.
As to `CCCCC(CC)COC(=O)CCCCC(=O)OCC(CC)CCCC` (configuration not stated), the Potency result in assay [1], in assay [2], in assay [3], in assay [4], in assay [5] and in [6] was “inactive” each time.
With `OCCOCCN1CCN(C2=Nc3ccccc3Sc3ccccc32)CC1`, the Potency result in assay [1], in assay [2], in assay [3] and in assay [5] was “inactive” in each case.
Take `C=CCNC(N)=S`: in assay [7], the result was inactive. The Potency entry in assay [1], in assay [2], in assay [3], in [4], in assay [5] and in assay [6] was “inactive” in each case.
Take `Cc1ccc(S(N)(=O)=O)cc1`: the molecule was classed as inactive in [7]. The Potency result in assay [1], in assay [2], in assay [3], in assay [4], in [5] and in assay [6] was “inactive” in each case.
As for `C[Si](O[Si](C)(C)C)O[Si](C)(C)C`, the Potency entry in assay [3], in [4], in assay [5] and in [6] was “inactive” throughout.
As for `O=C(O)c1ccc2c(c1)C(=O)OC2=O`, the Potency entry in [1], in [2], in assay [3], in assay [4], in assay [5] and in assay [6] was “inactive” throughout.
For `OCCOCCOCCO`, the outcome in assay [7] was inactive. The Potency result in assay [3], in [4], in assay [5] and in assay [6] was “inactive” each time.
With `C=C(C)C(=O)O[C@H]1C[C@@H]2CC[C@@]1(C)C2(C)C`, the Potency in assay [3] was 8.58 µM (active) and inactive; in assay [4] it was 19.9 µM (active) and inactive.
`O=C(O)c1cc(=O)c2c(OCC(O)COc3cccc4oc(C(=O)O)cc(=O)c34)cccc2o1`: in [7], the molecule was classed as inactive. For the same molecule, the Potency entry in assay [1], in [2], in assay [3], in assay [4], in assay [5] and in assay [6] was “inactive” throughout.
For the molecule `O=c1[nH]c(=O)n([C@H]2CCCO2)cc1F`, the Potency result in [1], in assay [2], in [3], in [4], in assay [5] and in assay [6] was “inactive” each time.
Turning to `O=C=NCCCCCCN=C=O`, the Potency result in [1], in [2], in [3], in assay [4], in assay [5] and in assay [6] was “inactive” throughout.
As for `C=C(C)C(=O)Nc1ccc(Cl)c(Cl)c1`, in assay [7], the call was inactive. Moreover, the Potency entry in assay [3], in [4], in assay [5] and in assay [6] was “inactive” throughout.
